Assays:
Format in all cases: functional
[1] = system: Plasmodium falciparum; experiment: GSK_TCMDC: Inhibition of Plasmodium falciparum 3D7 in whole red blood cells, using parasite LDH activity as an index of growth. Test compounds present at 2uM
[2] = system: Plasmodium falciparum; experiment: GSK_TCMDC: Inhibition of Plasmodium falciparum Dd2 in whole red blood cells, using parasite LDH activity as an index of growth. Test compounds present at 2uM
[3] = system: HepG2; experiment: GSK_TCMDC: Percent inhibition of human HepG2 cell line. Test compounds present at 10uM.

Row | SMILES | Inhibition [1] [%] | Inhibition [2] [%] | Inhibition [3] [%]
1 | Cc1cc(N[C@@H](Cc2ccccc2)C(=O)NCc2cccc(F)c2)nc(NCCc2ccccc2)n1.O=C(O)C(F)(F)F | 100 | 73 | 7
2 | COc1ccc(-c2cccc(NC(=O)c3ccc(C#N)cc3)c2)cc1CN1CCCC1.O=C(O)C(F)(F)F | 98 | 15 | 30
3 | Cc1cc(OCCCn2ccnc2)ccc1-c1csc(/N=C(\N)NCc2ccccc2)n1 | 92 | 42 | 26
4 | Cc1cc(=NN=Cc2ccccc2Cl)c2cccc(C)c2[nH]1 | 97 | 98 | 10
5 | CN(C)CCCOc1cccc(NC(=O)Nc2ccc(Cl)c(Cl)c2)c1.O=C(O)C(F)(F)F | 90 | 8 | 6
6 | O=C(c1ccc(-c2cccc(-c3nc4cc(F)ccc4[nH]3)c2)cc1)N1CCCCC1CN1CCC(O)C1 (stereo not drawn) | 91 | 0 | 11
7 | COc1cc2nccc(Nc3ccc(NC(=O)c4ccc(C)cc4)c(O)c3)c2cc1OC.Cl | 100 | 77 | 96
8 | CCc1nc2nc(C)cc(Nc3ccc4c(c3)OCCO4)n2n1 | 88 | 55 | 8
9 | Cc1cc(Nc2ccccc2)nc(NCCOc2ccccc2)n1.Cl | 100 | 48 | 0
10 | Cc1cccc2nc(-c3cccc(-c4cccc(CNCCc5ccncc5)c4)c3)[nH]c12.O=C(O)C(F)(F)F | 100 | 99 | 20
11 | OC(c1cccc2ccccc12)C1CN(CCc2ccccc2)CCC1(O)c1ccccc1 (stereo not drawn) | 99 | 100 | 0
